Here are results for 10 molecules from PubChem BioAssay (EPA / NIEHS).

Where “and” joins values, the source holds several entries; their conditions need not be identical. Equal entries are not always repeated. Inconclusive results are not listed. Calls of active or inactive are those of the source. How the source made its calls: active means hit-call score of the fitted dose curve at least 0.9, where 1 is the maximum; inconclusive means response in the unintended direction; inactive means score below 0.9.

The nature of this test: CCTE_Shafer_MEA_dev_AB: CCTE's Alamar Blue Assay for Cytotoxicity in the Neural Network Formation Assay, Shafer Lab (AID 2284083).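 Further: twelve days of exposure from plating with re-dosing on DIV 5 and 9.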 As for the experimental part: CCTE_Shafer_MEA_dev assay is conducted using Axion Biosystems 48 well microelectrode array (MEA) plates and Maestro recording system. Each well of the MEA plate contains a grid of 16 microelectrodes embedded in the culture surface. Electrically active cells, such as neurons, can be cultured over the electrodes, and electrical activity in these cells can be recorded extracellularly. The spontaneous firing of neurons is captured from each electrode on a microsecond timescale providing both temporally and spatially precise data. […] The CCTE_Shafer_MEA_dev assay uses primary cultures of rat cortical neurons. Recordings are made on days post-plating 5, 7, 9 and 12. As these cultures mature over time, neural networks develop functional activity and form cohesive networks in which electrical activity can be highly coordinated. CCTE_Shafer_MEA_dev_AB is 1 of 19 assay components of the CCTE_Shafer_MEA_dev assay. It measures the resazurin reduction using fluorescence.Data from the assay component CCTE_Shafer_MEA_dev_AB was analyzed into 1 assay endpoint. This assay endpoint, CCTE_Shafer_MEA_dev_AB, was analyzed in the positive analysis fitting direction relative to DMSO as the negative control and baseline of activity. Using a type of viability reporter, loss-of-signal activity can be used to understand cell viability.
On the day prior to culture, each well was coated thoroughly with 150 uL of 0.05% polyethyleneimine (PEI, Sigma Cat P3143) in 50 mM HEPES (Sigma Cat H7523) at a pH of 8. The plate was incubated at 37C for one hour. PEI was rinsed out with 500 uL of sterile water three times. Plates were stored at 4C until the day of culture. This culture was plated at a seeding density of 1.5 x 10^5 cells/well on a 48-well MEA plate, prepared as described above. Cells were administered via a 25 uL media/laminin ([…]; Sigma Cat L2020-1MG) drop directly onto the microelectrode array, as adding the cells with the laminin results in better attachment than pre-coating with laminin. After 2 hours, an additional 475 uL of cortical media was added and the cells returned to the incubator. Exposure starts at day 0 of plating and is continued over twelve days of network development until the experiment is terminated. Cells are fed with fresh medium on DIV 5 and 9, following the recordings on those days. The entire volume of media in the well is exchanged and any vehicle or compound treatment is renewed. Complete details are found in OP-NHEERL/ISTD/SBB/TJS/2015-03-r0 (available on request, email shafer.tim@epa.gov). Measurement of the electrical activity is non-invasive, and recordings can be made from the same plate over multiple different days of the culture. In cortical neurons, this allows for the measurement of extracellular action potentials over the period during which networks form in the MEA plate.
As to `[Cl-].[Cl-].[NH2-].[NH2-].[Pt+4]`, the result was inactive.

Turning to `Cc1c(O)cccc1C(=O)N[C@@H](CSc1ccccc1)[C@H](O)CN1C[C@H]2CCCC[C@H]2C[C@H]1C(=O)NC(C)(C)C`, the AC50 was 10.1 µM (active). For `C[C@H](CS)C(=O)N1CCC[C@H]1C(=O)O`, the outcome was inactive. As to `CC[C@H](C)C(=O)O[C@H]1CCC=C2C=C[C@H](C)[C@H](CC[C@@H]3C[C@@H](O)CC(=O)O3)[C@H]21`, the AC50 was 687 nM (active) and 2.01 µM (active). As for `C[C@@H]1C[C@H]2[C@@H]3CCC4=CC(=O)C=C[C@]4(C)[C@@]3(F)[C@@H](O)C[C@]2(C)[C@@]1(O)C(=O)CO`, the outcome was inactive. Regarding `NC(N)=Nc1nc(CSCCC(N)=NS(N)(=O)=O)cs1`, the call was inactive. For the molecule `CN(C)CCC(c1ccc(Cl)cc1)c1ccccn1` (stereo not given), the outcome was inactive. On to `CNCCC(Oc1ccc(C(F)(F)F)cc1)c1ccccc1` (stereo not given), for which the AC50 is 5 µM (active).

For the molecule `COc1ccc2cc3[n+](cc2c1OC)CCc1cc2c(cc1-3)OCO2`, the AC50 was 0.45 µM (active).

As for `CN(C)C(=O)C(CCN1CCC(O)(c2ccc(Cl)cc2)CC1)(c1ccccc1)c1ccccc1`, the AC50 is 5.74 µM (active) and 5.44 µM (active) and 5.02 µM (active).
